# IMPase cell inh: qHTS Assay for Identifying the Cell-Membrane Permeable IMPase Inhibitors; Inositol monophosphatase 1 (Rattus norvegicus), P97697; CHO-M1 cells, IP1 accumulation, HTRF TR-FRET ratio; inhibition (IP1 accumulation), % at 46.1 µM; 120,000 tested, under 10 active; AID 901, 2007; active means well fitted curve in the direction sought with a large enough effect in the signal ratio, not every such curve was filed as active; inconclusive means small, poorly fitted or top-dose-only effect, or a change in a side signal; inactive means no such curve, though single readings can be large or run the other way; the % refers to the signal ratio;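 further: cells stimulated with carbachol in lithium chloride buffer; plate controls were DMSO basal wells for no effect and reference inhibitor wells for full effect; higher means more IMPase inhibition seen as more IP1 and lower FRET ratio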
#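 Seeded CHO-M1 cells were dosed with compound at up to 46 uM, stimulated with carbachol for 30 min, then lysed in IP-One detection reagents. Higher IP1 lowers the TR-FRET signal.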
# Lamin A splicing: qHTS Assay for Modulators of Lamin A Splicing. Potency, µM (top dose mostly 46.1 µM), inactives show top-dose ratio change, negative = inhibition, most hits filed as inhibitors. HeLa LMNA splicing GFP/RFP minigene ratio, 48 h. 200,000 tested, 0.01% active; active means well fitted inhibition curve with a large enough effect in the signal ratio, with a control signal flat, not every such curve was filed as active; inconclusive means small, poorly fitted or top-dose-only effect, or effect the other way, or a change in a side signal; the % refers to the signal ratio; further: potency means the concentration at half of the fitted maximal effect
#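 S3 HeLa stable clones carrying a lamin A-EGFP splicing minigene plus DsRed2 were seeded at 600 cells/well in Opti-MEM with 2% FBS, pin-dosed and incubated 48 h at 37°C. Acumen cytometry (488 nm) gave the GFP/RFP total-intensity ratio.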
# ALDH1A1 inh: qHTS Assay for Inhibitors of Aldehyde Dehydrogenase 1 (ALDH1A1); Potency, µM (series often up to 75.3 µM), without a hit: at the top dose activity, negative = inhibition, hits mostly inhibitors; Purified ALDH1A1, NADH fluorescence, propionaldehyde substrate; 220,000 tested, 7.3% active; Aldehyde dehydrogenase 1A1 (Homo sapiens), P00352;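 further: potency means the concentration at half of the fitted maximal effect; plate controls were no enzyme wells and a reference inhibitor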
# Target sequence (P00352 whole entry, looked up): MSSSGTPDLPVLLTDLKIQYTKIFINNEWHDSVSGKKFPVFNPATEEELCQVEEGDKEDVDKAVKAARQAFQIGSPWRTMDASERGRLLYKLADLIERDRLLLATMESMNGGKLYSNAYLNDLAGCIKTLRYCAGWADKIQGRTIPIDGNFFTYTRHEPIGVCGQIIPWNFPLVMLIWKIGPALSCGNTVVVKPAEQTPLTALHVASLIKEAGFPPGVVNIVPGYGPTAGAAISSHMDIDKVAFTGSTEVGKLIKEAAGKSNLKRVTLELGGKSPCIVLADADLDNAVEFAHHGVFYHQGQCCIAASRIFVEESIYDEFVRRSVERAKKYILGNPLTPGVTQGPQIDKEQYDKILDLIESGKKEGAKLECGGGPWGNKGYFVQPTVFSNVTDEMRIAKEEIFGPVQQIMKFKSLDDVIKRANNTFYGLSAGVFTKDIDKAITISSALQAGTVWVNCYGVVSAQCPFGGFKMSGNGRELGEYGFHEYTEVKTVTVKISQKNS
# HPGD block: qHTS Assay for Inhibitors of HPGD (15-Hydroxyprostaglandin Dehydrogenase) | 15-hydroxyprostaglandin dehydrogenase [NAD(+)] (Homo sapiens), P15428 | purified HPGD, NADH fluorescence kinetic, PGE2 substrate | Potency, µM, without a hit: at the top dose activity change, negative = inhibition, most hits filed as inhibitors | 150,000 tested, 4.3% active | AID 894, 2007; further: potency means the concentration at half of the fitted maximal effect
#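 NADH formation kinetics: reaction with 30 uM PGE2 and 1 mM NAD+ (final), 20 nM enzyme, Tris-HCl pH 8 with Tween 20, after 15 min compound preincubation at room temperature. Fluorescence change, last versus first of five reads.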
# PNC assembly inh: High Content Assay for Compounds that inhibit the Assembly of the Perinucleolar Compartment | PC3M PTB-GFP, PNC prevalence imaging, 16 h; active compounds read low | activity change (PNC), negative = inhibition, % at 10 µM | 140,000 tested, 3.1% active | AID 2417, 2010;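 active means readout at or below -70, meaning at least 70% loss of cells showing the perinucleolar compartment, a nuclear body marking cancer cells; inconclusive means readout between -30 and a set limit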;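 further: plate controls were DMSO wells for no effect and camptothecin positive control wells for full effect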
#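 Read-out is percentage of cells bearing a perinucleolar compartment, from automated 20x imaging of fixed, Hoechst-stained PC3M PTB-GFP cells. Cells were seeded 4 h, then exposed 16 h to compound (23 nl of library stock) in duplicate plates.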
# KinaseGlo FLuc: Counterscreen for Luciferase (Kinase-Glo TM) Inhibition; Kinase-Glo luciferase, ATP luminescence, 8 min; Potency, µM (titrated, usually from 38.3 µM), for inactives: at the highest dose activity change, negative = inhibition, most hits filed as inhibitors; 200,000 tested, 0.28% active; AID 1379, 2008; active means well fitted inhibition curve with a large enough effect; inconclusive means small, poorly fitted or top-dose-only effect; further: potency means the concentration at half of the fitted maximal effect; nearly all actives have a fitted effect of over 60% in size
#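 Kinase-Glo luciferase light output from ATP and luciferin was measured with 10 uM ATP, within the enzyme's linear range. Buffer: 50 mM imidazole pH 7.2, 50 mM KCl, 7 mM MgCl2, 0.01% Tween 20, 0.05% BSA; luminescence read after 8 min at ambient temperature.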
# Numbers without * were called inactive; ? = inconclusive; . = no result shown; [ ] = remark or other dose. The list is not random: actives were taken first. Their share in the collection is about 10%. Unless noted, the call rests on the fitted dose curve; in most records, active means well fitted inhibition curve with a large enough effect (not every such curve was filed as active); inconclusive means small, poorly fitted or top-dose-only effect, or another doubt; inactive means no such curve, though single readings can be large or run the other way. Unless noted, on the % scale 0 is the no-effect control and ±100 the full control effect.
SMILES,IMPase cell inh,Lamin A splicing,ALDH1A1 inh,HPGD block,PNC assembly inh,KinaseGlo FLuc
COc1ccccc1N1CCN(c2ccc(-c3ccccc3)nn2)CC1,8,3%,?,-16%,?,8.9µM*
CCCCCCCn1ccc(=N)cc1,7,?,1%,-3%,10,0%
O=c1c2cc(Br)ccc2nc(-c2ccc([N+](=O)[O-])cc2)n1O,.,.,-7%,.,.,1%
CC(C)(C)C1CCC(=NNC(=O)CC(=O)NCc2ccccc2)CC1 (stereo not given),.,-3%,-7%,-10%,3,2%
CCc1ccc(CNC(=O)CN2C(=O)C3CCCCN3c3ccc(C(=O)N4CCCC4)cc32)cc1 (stereo not given),.,-1%[46 µM],.,.,.,.
Cc1cc(Cl)ccc1OCC(=O)N1CCCCC1,5,?,-14%,28µM*,-3,-4%
Cc1sc(NC(=O)CSc2nnc(C)c(=O)[nH]2)c(C#N)c1C,-2,0%,14µM*,-17%,13,-1%
COCCNC(=O)CCc1nc(-c2ccccc2)no1,-4,-12%,2%,16µM*,30,-2%
COc1ccc(OC)c(NC(=O)C2CCC(CNc3c(N4CCC(C)CC4)c(=O)c3=O)CC2)c1 (stereo not given),6,?,2%,25µM*,-11,1%
Cc1cccc(-n2c(C)cc(/C=N/O)c2C)c1,.,-6%,?,?,7,-1%
O=C(c1ccc(Cl)cc1)c1coc2ccc(O)cc12,-5,?,9%,-12%,6,-6%
Cc1ccc(C)c(N2CCN(c3c(CN4CCCC4)c(=O)oc4ccccc34)CC2)c1,8,.,.,.,.,.
O=C1NC(c2ccccc2)=N/C1=C/c1ccco1,-6,-3%,18µM*,?,-27,?
O=C[C@@H]1CCCN1C(=O)[C@@H]1CCCN1C(=O)OCc1ccccc1,.,.,7.9µM*,.,.,.
CCCN=Cc1ccc(O)cc1,.,?,8.9µM*,.,.,0%
CN(C)c1cccc(NC(=O)Cc2ccc(F)cc2)c1,5,?,14µM*,-9%,-21,-1%
CC1=C(C(=O)Nc2cccc(C(F)(F)F)c2)C2(CCCCCC2)OC1=O,.,-2%[46 µM],.,.,.,.
CCOc1ccc2ccccc2c1/C=N/n1cncn1,-5,15%,?,32µM*,-6,-1%
Cc1cc(C)c[n+](-c2[nH]c(=O)sc2/C=N/N=C(\N)[S-])c1,.,-13%[46 µM],?,.,.,-2%
N#CCCN(CC#Cc1ccccc1)OCc1ccccc1,.,.,-15%[13.5 µM],.,.,.
COCCNc1ccnc(-c2ccccc2C(F)(F)F)n1,.,6%,12%,.,.,.
O=C(Nc1c2c(nn1-c1ccc(Cl)cc1)CS(=O)(=O)C2)c1cccc(F)c1,.,-8%[46 µM],.,.,.,.
COc1ccc(C(C)=O)cc1COC(=O)c1cc(C)oc1C,-1,-1%,18µM*,-9%,0,2%
CCOC(=O)C1CCN(C(=O)COc2ccc(Br)cc2)CC1,0,-2%,4%,0%,-97*,4%
Cc1ccccc1NC(=O)c1cc2c(-c3ccccc3)nn(-c3ccccc3)c2s1,-1,.,.,.,.,.
COc1ccc(-c2nn(-c3ccccc3)cc2/C=N/NC(N)=S)cc1OC,.,?,11%,-28%,-112*,1%
COc1ccc(OCc2n[nH]c(=S)o2)cc1,4,7%,10µM*,?,?,-13%
Cc1ccc(NC(=O)Cn2c(=O)ccc3cc(S(=O)(=O)N4CCCC4)ccc32)cc1N(C)C,.,-12%[46 µM],.,.,.,.

# Screening results (PubChem)
